Screening data as filed in PubChem.
A selection: hits, their analogues and other compounds. The true share with any hit is near 11%.
MCF10A rerep: induces DNA re-replication in MCF 10a normal breast cells; MCF 10A DNA re-replication, Hoechst nuclear intensity, 48 h; Potency, µM (doses to about 46.1 µM), without a hit: at the highest dose activity, positive = re-replication, hits mostly activators; 350,000 compounds, 2.9% hits; further: potency means the concentration at half of the fitted maximal effect; % of control where 0% means no effect; nearly all actives have a fitted effect of over 50% in size
IL-1B inflam inh: inhibitors of inflammasome signaling (IL-1 beta secretion); 360,000 compounds, 4.7% hits; activity change, % at 57.5 µM; THP-1 LPS/ATP IL-1B secretion, AlphaLISA, 16 h; active compounds read low; in the data active means activity change below about -50%; inconclusive means mostly about -30% to -49%; further: on the % scale 0 is the no-effect control and ±100 the full control effect
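Secreted IL-1B measured by AlphaLISA bead assay after 16 h compound exposure of THP-1 cells; compounds (final up to 57.5 uM) added 1 h before LPS (250 ng/mL) and ATP (1.25 mM) stimulation; lower signal means less secretion.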
SW480 rerep: induces DNA re-replication in SW480 colon adenocarcinoma cells | SW480 DNA re-replication, Hoechst DNA content imaging, 48 h | Potency, µM (top dose mostly 46.1 µM), for inactives: at the top dose re-replication activation, usual class: activators | 340,000 compounds, 1.8% hits; further: potency means the concentration at half of the fitted maximal effect; % of control where 0% means no effect; nearly all actives have a fitted effect of over 55% in size
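Compounds, transferred as 23 nL by pin tool, were incubated with cells for 48 hr; DNA content per nucleus was then quantified by Hoechst staining and fluorescence plate imaging.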
Gal4-VP16 FLuc: counter-screen for ROR gamma inhibitors: Gal4-VP16 reporter. Potency, µM (doses to about 53.6 µM), for the others: top-dose activity, negative = inhibition, most hits filed as inhibitors. 310,000 compounds, 3.5% hits. Drosophila S2 Gal4-VP16 UAS-luciferase, luminescence, 20 h;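 further: Gal4-VP16 expression switched on by copper sulfate through the metallothionein promoter; potency means the concentration at half of the fitted maximal effect; on the % scale 0 is the no-effect control and ±100 the full control effect; nearly all actives have a fitted effect of over 50% in size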
RORg inh: blocks mouse ROR gamma transcriptional activity. Potency, µM (series often up to 53.6 µM), inactives show at the highest dose activity change, negative = inhibition, hits mostly inhibitors. 310,000 compounds, 5.4% hits. Drosophila S2 Gal4-RORgamma UAS-luciferase reporter, 20 h. P51450; further: potency means the concentration at half of the fitted maximal effect; on the % scale 0 is the no-effect control and ±100 the full control effect; nearly all actives have a fitted effect of over 60% in size
Target sequence (P51450 whole entry, looked up, the tested form may be a part): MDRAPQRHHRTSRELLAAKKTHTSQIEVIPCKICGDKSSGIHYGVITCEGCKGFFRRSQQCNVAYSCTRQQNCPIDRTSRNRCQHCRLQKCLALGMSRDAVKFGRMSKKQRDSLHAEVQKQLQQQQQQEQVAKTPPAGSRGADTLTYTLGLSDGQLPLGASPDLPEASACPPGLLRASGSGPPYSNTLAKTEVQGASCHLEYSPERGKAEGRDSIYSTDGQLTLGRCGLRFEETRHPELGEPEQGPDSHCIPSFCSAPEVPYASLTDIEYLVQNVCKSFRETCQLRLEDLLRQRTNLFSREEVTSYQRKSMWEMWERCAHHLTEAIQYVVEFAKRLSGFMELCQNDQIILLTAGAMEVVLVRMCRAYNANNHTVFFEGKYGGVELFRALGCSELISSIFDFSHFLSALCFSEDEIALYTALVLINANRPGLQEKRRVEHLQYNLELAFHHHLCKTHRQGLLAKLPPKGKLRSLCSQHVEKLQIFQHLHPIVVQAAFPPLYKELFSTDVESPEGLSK
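In this cell-based reporter format, copper sulfate (700 uM final) drives Gal4–ROR gamma fusion expression from a metallothionein promoter in Drosophila Schneider cells; compounds preincubated 1 hr, reporter read after 20 hr at ambient temperature.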
* hit, by the source's call; ? = inconclusive; nt = no result shown; [ ] = another dose, or the depositor's remark. Unless noted, the call rests on the fitted dose curve; in most records, active means well fitted curve in the direction sought with a large enough effect; inconclusive means small, poorly fitted or top-dose-only effect, or another doubt; inactive means no such curve, though single readings can be large; an effect the other way counts as inactive or inconclusive.

SMILES | MCF10A rerep | IL-1B inflam inh | SW480 rerep | Gal4-VP16 FLuc | RORg inh
COC1=CC(=O)C=C(OC)C1=O | ? | -107.3* | -0.5% | 4.47µM* | 2.82µM*
Cc1ccc(-n2c(C)cc(/C=N/NC(=O)c3ccncc3)c2C)cc1 | 4.4% | 11.2 | -0.9% | ? | 7.94µM*
CCN(CC)C(=O)Oc1ccc2c(=O)c(-c3ccc(OC)cc3)coc2c1 | 13µM* | -60.4* | ? | -7.7% | 20.9%
CC(C)[C@@H](CC(=O)N[C@@H]1CCNC[C@H]1C(=O)N[C@H](CC(=O)N[C@@H](CCC(=O)O)CC(=O)O)Cc1ccccc1)NC(=O)C[C@H](CO)NC(=O)[C@@H]1CCCC[C@H]1N | nt | nt | nt | -0.9% | -3.3%
CNC(=O)Nc1ccccc1F | ? | -3.3 | -3.9% | -2.3% | 3.1%
C=CCSc1nc(-c2ccc(OC)cc2)c(C#N)c(=O)n1CC=C | 20.6µM* | -101.8* | -2.2% | -8.5% | 18.7%
CC(=O)Nc1c(-c2ccccc2)nc2ccc(Cl)cn12 | -1.8% | 3.1 | -8.4% | nt | nt
CC(=O)N1CCC(=NNc2ncc(C(F)(F)F)cc2Cl)CC1 | 20.1% | 110.8 | ? | ? | 3.16µM*
COc1cc(OC)c(OC)cc1CNC(=O)c1ccc(COc2ccccc2)cc1 | 7.7% | -3.3 | 2.5% | 10.2% | ?
O=C(Nc1nc2ccccc2[nH]1)c1cccc(Br)c1 | 5.7% | 9.1 | 18.5% | 5.01µM* | 2.24µM*
CSc1c(SCc2ccccc2)cnn(-c2ccccc2)c1=O | ? | -98.1* | -2.1% | ? | ?
NC1=NC(=Nc2cccc(S(N)(=O)=O)c2)c2ccccc21 | 2.6% | ? | -4.2% | 0.4% | -18.9%
O=C(Nc1ccccc1OCc1ccccc1)c1ccccc1Br | 0.581µM* | -16.5 | ? | 1.7% | 4.9%
O=C(Nc1ccccc1)C(Cc1ccccc1)c1ccccc1 (configuration not stated) | 2.8% | -8.4 | -2.4% | nt | nt
Cc1cccc(-n2nnnc2SCC(=O)N(CC(C)C)c2c(N)n(CC(C)C)c(=O)[nH]c2=O)c1 | -3.8% | -1.7 | -2.2% | 5.2% | -11.2%
COc1ccc(/C=C2\SC(=S)N(CCCC(=O)N3CCCCC3CCO)C2=O)cc1 (configuration not stated) | ? | -8.7 | ? | 3.55µM* | 2.24µM*
O=C1C2C3C=CC(O3)C2C(=O)N1N=Cc1ccc2c(c1)OCO2 (configuration not stated) | -38.8% | -19.6 | -1.1% | nt | nt
O=C(COc1ccccc1)Nc1cccc(-c2nnc(-c3ccccc3)o2)c1 | 28.8% | 49.7 | 2.8% | ? | -31.2%
CCc1nc2c(OCCC3CCCCC3)cccn2c1N(C)C(=O)c1cccs1 | nt | -54.2* | nt | nt | nt
COc1ccc(CN2CCN(C3CCSCC3)CC2CCO)c(C)c1C (configuration not stated) | ? | -4.4 | 5.3% | 6.0% | -6.9%
CC(=O)c1ccc(Nc2nc(C(N)Cc3ccc(Cl)cc3)cs2)cc1 (configuration not stated) | nt | -53.9* | nt | nt | nt
CCCCCOc1ccc(CSCCNC(=S)Nc2ccccc2)cc1 | -5.2% | 16.2 | -8.8% | 3.16µM* | 3.16µM*
CCCCOC(=O)c1ccc(NC(=O)c2c(OC)cccc2OC)cc1 | 15.3% | 21.9 | -4.2% | -21.2% | ?
Oc1ccc(CCNc2ncnc3ccc(Cl)cc23)cc1 | 8.2µM* | 45.9 | -62.3% | 6.31µM* | ?
Cn1nnnc1SCC(=O)Nc1cc(C(C)(C)C)nn1-c1ccccc1 | -0.5% | ? | -6.1% | 2.1% | 0.1%
SMILES | MCF10A rerep | IL-1B inflam inh | SW480 rerep | Gal4-VP16 FLuc | RORg inh
Cc1ccc(CNC(=O)CSCc2ccc(F)cc2)cc1 | -1.1% | 0.0 | -4.3% | -7.8% | 28.4%
Cc1ccc2nc(-c3ccc(NC(=O)CCS(=O)(=O)c4ccccc4)cc3)sc2c1 | 23.8% | -23.3 | ? | 7.94µM* | 1.12µM*
O=C(COC(=O)CNC(=O)c1ccc([N+](=O)[O-])o1)Nc1ncc(C(F)(F)F)cc1Cl | 16.4µM* | -17.2 | 7.7% | nt | nt
CCCc1nnc(NC(=O)c2nc(S(=O)(=O)Cc3ccc(C)cc3)ncc2Cl)s1 | 3.66µM* | -95.6* | 8.2µM* | ? | ?
C/C(=N/NC(=O)c1ccc(C)s1)c1cccnc1 | -18.0% | 0.0 | -13.1% | 6.8% | -25.8%
Cc1ccc(NC(=O)NCc2cccnc2)cc1 | -1.8% | -53.0* | 12.6% | 25.6% | ?
C[C@@H](C(=O)NCc1ccc(C(F)(F)F)nc1)[C@H]1C[C@]1(C)[C@H](NC(=O)OCc1ccccc1)c1ccccc1 | nt | nt | nt | 10.0% | 4.4%
COc1ccc(Nc2cc(C)nc3nc(C)nn23)cc1Cl | 5.0% | -21.2 | -4.8% | -7.2% | 11.3%
CCC1CCCCN1Cc1ccc(OC)c(C)c1C (configuration not stated) | -6.4% | 9.5 | 6.6% | 4.1% | 11.2µM*
COC(=O)c1nc(NNC(=O)c2ccccc2)sc1-c1ccccc1 | 6.0% | -13.8 | 11.6% | -26.1% | 14.1µM*
CCN(C(=O)COC(=O)Cc1c[nH]c2ccccc12)c1c(N)n(Cc2ccccc2)c(=O)[nH]c1=O | 3.4% | 38.0 | -168.2% | nt | nt
COc1ccc(C(=O)NNC(=S)NC(=O)c2ccc(Cl)cc2)cc1 | 7.9% | 68.3 | ? | nt | nt
CC(C)c1ccc(C2(C)NC(=O)N(C(C)C(=O)Nc3ccc(N4CCOCC4)cc3)C2=O)cc1 (configuration not stated) | ? | 6.7 | 6.51µM* | nt | nt
Cc1ccc(SCc2c(C(=O)N/N=C/c3ccoc3)nnn2-c2nonc2N)cc1 | 3.1% | -0.9 | -1.2% | 15.8µM* | 7.94µM*
CCOC(=O)c1c(-c2ccc(OC)cc2)oc2cc(Br)c(O)cc12 | 14.6µM* | 12.2 | 0.3% | ? | -16.8%
c1ccc(OCCOc2cccc3cccnc23)cc1 | 19.9% | -22.6 | -1.8% | 29.0% | -20.3%
O=C(O)c1ccccc1C(=O)Nc1nc(-c2ccc3ccccc3c2)cs1 | 6.8% | 0.8 | -1.1% | -2.8% | 22.9%
N#CC1CN(Cc2ccccc2)CN(Cc2ccccc2)C1 | 14.6µM* | -19.2 | ? | -8.3% | 20.1%
CC1CN(c2cc(-c3ccccc3)c3ccccc3n2)CC(C)O1 (configuration not stated) | 6.7% | 5.8 | 3.2% | 1.2% | 14.4%
O=C(Nc1ccc(Nc2ccncc2)cc1)c1ccc([N+](=O)[O-])cc1 | ? | -97.5* | 0.5% | ? | ?
Cc1ccc2nc(C)c(C(=O)NN=C3CCCCCC3)n2c1 | ? | 47.0 | ? | -24.6% | 12.6µM*
COc1ccc2c(c1)C(C)=CC(C)(C)N2S(=O)(=O)c1ccc(C)cc1 | ? | 69.5 | 13µM* | 1.5% | -38.7%
